In PubChem BioAssay AID1159580 (chemical genetic matrix, 2015):
Hit rate of the full screen: of about 5,500 compounds, about 2,000 (36%) were called active. Inconclusive results (about 18%) are left out. Cut-off read from the data, not from the text of the source: active = normalized growth mostly below about 0.91 (no sharp cut-off); inconclusive = no clear call, values can overlap the other calls; inactive = mostly above about 0.92. This is one part of the list.

Experiment: chemical genetic growth profiling, strain panel (AID 1159580);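 note: tested at 20 µM; growth read once vehicle control cultures reached saturation at 30 °C; 1 = growth at the plate median or of vehicle wells; lower values mean less growth of the strain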
Settings: growth OD

Measured: normalized growth

O=C(O)c1cc(=O)c2c(OCC(O)COc3cccc4oc(C(=O)O)cc(=O)c34)cccc2o1
inactive: S. cerevisiae deletion strains, locus YKL009W, strain mrt4, hits give low values 1.01 | S. cerevisiae deletion strains, locus YKL068W, hits give low values 1.01 | S. cerevisiae deletion strains, locus YKL085W, strain MDH1 (second series), hits give low values 1.03 | S. cerevisiae deletion strains, locus YKL085W, strain MDH1, hits give low values 1.03 | S. cerevisiae deletion strains, locus YKL160W, strain elf1, hits give low values 0.972 | S. cerevisiae deletion strains, locus YKL190W, strain CNB1, hits give low values 1 | S. cerevisiae deletion strains, locus YKR001C, strain vps1, hits give low values 1.02 | S. cerevisiae deletion strains, locus YKR026C, strain gcn3, hits give low values 0.968 | S. cerevisiae deletion strains, locus YKR091W, strain srl3, hits give low values 0.983 | S. cerevisiae deletion strains, locus YLL001W, strain dnm1, hits give low values 0.935 | S. cerevisiae deletion strains, locus YLL026W, hits give low values 0.991 | S. cerevisiae deletion strains, locus YLL041C, strain sdh2, hits give low values 0.973 | S. cerevisiae deletion strains, locus YLR027C, strain aat2, hits give low values 0.983 | S. cerevisiae deletion strains, locus YLR039C, strain RIC1, hits give low values 1 | S. cerevisiae deletion strains, locus YLR058C, strain SHM2, hits give low values 1.01 | S. cerevisiae deletion strains, locus YLR102C, strain apc9, hits give low values 1.02 | S. cerevisiae deletion strains, locus YLR113W, strain HOG1, hits give low values 0.998 | S. cerevisiae deletion strains, locus YLR221C, strain rsa3, hits give low values 1.02 | S. cerevisiae deletion strains, locus YLR258W, strain gsy2, hits give low values 0.983 | S. cerevisiae deletion strains, locus YLR262C, strain YPT6 (second series), hits give low values 0.933 | S. cerevisiae deletion strains, locus YLR262C, strain YPT6, hits give low values 1.05 | S. cerevisiae deletion strains, locus YLR268W, strain sec22, hits give low values 1.04 | S. cerevisiae deletion strains, locus YLR320W, strain mms22, hits give low values 0.985 | S. cerevisiae deletion strains, locus YLR330W, strain CHS5, hits give low values 1.01 | S. cerevisiae deletion strains, locus YLR342W, strain FKS1 (second series), hits give low values 1.01 | S. cerevisiae deletion strains, locus YLR342W, strain FKS1, hits give low values 0.95 | S. cerevisiae deletion strains, locus YLR357W, strain rsc2, hits give low values 1.01 | S. cerevisiae deletion strains, locus YLR370C, strain arc18, hits give low values 0.974 | S. cerevisiae deletion strains, locus YLR371W, strain rom2, hits give low values 1.02 | S. cerevisiae deletion strains, locus YLR384C, strain iki3, hits give low values 0.961 | S. cerevisiae deletion strains, locus YLR418C, strain cdc73, hits give low values 1.02 | S. cerevisiae deletion strains, locus YML016C, strain PPZ1, hits give low values 1.01 | S. cerevisiae deletion strains, locus YML032C, strain rad52, hits give low values 1.02 | S. cerevisiae deletion strains, locus YML120C, strain ndi1, hits give low values 0.966 | S. cerevisiae deletion strains, locus YML124C, strain tub3, hits give low values 1.01 | S. cerevisiae deletion strains, locus YMR058W, strain fet3, hits give low values 0.967 | S. cerevisiae deletion strains, locus YMR078C, strain ctf18, hits give low values 1.04 | S. cerevisiae deletion strains, locus YMR125W, strain sto1, hits give low values 0.99 | S. cerevisiae deletion strains, locus YMR129W, hits give low values 0.975 | S. cerevisiae deletion strains, locus YMR205C, strain PFK2, hits give low values 0.982 | S. cerevisiae deletion strains, locus YMR223W, strain ubp8, hits give low values 1.03 | S. cerevisiae deletion strains, locus YMR231W, strain pep5, hits give low values 0.971 | S. cerevisiae deletion strains, locus YMR307W, strain GAS1, hits give low values 1.09 | S. cerevisiae deletion strains, locus YNL067W, strain RPL9B, hits give low values 1.01 | S. cerevisiae deletion strains, locus YNL071W, strain lat1, hits give low values 0.989 | S. cerevisiae deletion strains, locus YNL128W, strain TEP1, hits give low values 1.02 | S. cerevisiae deletion strains, locus YNL183C, strain NPR1, hits give low values 0.952 | S. cerevisiae deletion strains, locus YNL209W, strain ssb2, hits give low values 1.01 | S. cerevisiae deletion strains, locus YNL233W, strain BNI4, hits give low values 1.02 | S. cerevisiae deletion strains, locus YNL248C, strain rpa49, hits give low values 1 | S. cerevisiae deletion strains, locus YNL250W, strain rad50, hits give low values 1.07 | S. cerevisiae deletion strains, locus YNL271C, strain bni1, hits give low values 1.03 | S. cerevisiae deletion strains, locus YNL298W, strain CLA4, hits give low values 1.01 | S. cerevisiae deletion strains, locus YNL307C, strain MCK1, hits give low values 1.02 | S. cerevisiae deletion strains, locus YNL322C, strain KRE1 (second series), hits give low values 0.953 | S. cerevisiae deletion strains, locus YNL322C, strain KRE1, hits give low values 1.01 | S. cerevisiae deletion strains, locus YNR049C, strain mso1, hits give low values 0.967 | S. cerevisiae deletion strains, locus YNR052C, strain pop2, hits give low values 1.01 | S. cerevisiae deletion strains, locus YOL006C, strain TOP1, hits give low values 1.01 | S. cerevisiae deletion strains, locus YOL012C, strain htz1 0.937 | S. cerevisiae deletion strains, locus YOL147C, strain pex11, hits give low values 1.03 | S. cerevisiae deletion strains, locus YOR001W, strain rrp6, hits give low values 0.936 | S. cerevisiae deletion strains, locus YOR061W, strain CKA2, hits give low values 1.01 | S. cerevisiae deletion strains, locus YOR069W, strain VPS5, hits give low values 1.01 | S. cerevisiae deletion strains, locus YOR070C, strain gyp1, hits give low values 0.987 | S. cerevisiae deletion strains, locus YOR080W, strain dia2, hits give low values 0.968 | S. cerevisiae deletion strains, locus YOR083W, strain WHI5, hits give low values 0.961 | S. cerevisiae deletion strains, locus YOR106W, strain vam3, hits give low values 0.957 | S. cerevisiae deletion strains, locus YOR136W, strain idh2, hits give low values 1.03 | S. cerevisiae deletion strains, locus YOR144C, strain elg1, hits give low values 1.02 | S. cerevisiae deletion strains, locus YOR184W, strain ser1, hits give low values 1.03 | S. cerevisiae deletion strains, locus YOR231W, strain MKK1, hits give low values 1 | S. cerevisiae deletion strains, locus YOR265W, strain rbl2, hits give low values 0.984 | S. cerevisiae deletion strains, locus YOR270C, strain vph1, hits give low values 0.946 | S. cerevisiae deletion strains, locus YOR290C, strain snf2, hits give low values 1.02 | S. cerevisiae deletion strains, locus YOR316C, strain cot1, hits give low values 1.03 | S. cerevisiae deletion strains, locus YPL051W, strain arl3, hits give low values 0.99 | S. cerevisiae deletion strains, locus YPL055C, strain LGE1, hits give low values 1.01 | S. cerevisiae deletion strains, locus YPL078C, strain atp4, hits give low values 0.933 | S. cerevisiae deletion strains, locus YPL106C, strain sse1, hits give low values 1 | S. cerevisiae deletion strains, locus YPL240C, strain hsp82, hits give low values 1 | S. cerevisiae deletion strains, locus YPL241C, strain CIN2, hits give low values 1.01 | S. cerevisiae deletion strains, locus YPL256C, strain CLN2, hits give low values 1 | S. cerevisiae deletion strains, locus YPR119W, strain clb2, hits give low values 1.03 | S. cerevisiae deletion strains, locus YPR141C, strain kar3, hits give low values 1.03 | S. cerevisiae deletion strains, locus YPR163C, strain tif3, hits give low values 1.02 | S. cerevisiae deletion strains, locus YPR167C, strain met16, hits give low values 1.03 | S. cerevisiae deletion strains, strain wtn01, hits give low values 0.999 | S. cerevisiae strains, strain wild type, hits give low values 1.01
